# For part of these data: Entries with a potency or affinity are not part of this list. Activity calls are given as the source filed them.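 The calls were made as follows, unless noted: active = dose curve with midpoint inside tested range, moderate steepness, plateau gap beyond fit error, low compound glow and bead-link interference; inactive = the rest.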
# Experiments:
# [1] = target: Cell division control protein 42 homolog (Homo sapiens) (UniProt P60953); test: activated mutant Cdc42 GTP-binding inhibitors, dose response, biochemical, multiplex bead flow cytometry, Bodipy-FL-GTP (AID 1333;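 active = fitted half-maximal concentration within the tested dose range, moderate curve steepness, a statistically real signal drop, and little compound fluorescence or tag-binding interference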)
# Cell division control protein 42 homolog (Homo sapiens), sequence (P60953 whole entry, looked up): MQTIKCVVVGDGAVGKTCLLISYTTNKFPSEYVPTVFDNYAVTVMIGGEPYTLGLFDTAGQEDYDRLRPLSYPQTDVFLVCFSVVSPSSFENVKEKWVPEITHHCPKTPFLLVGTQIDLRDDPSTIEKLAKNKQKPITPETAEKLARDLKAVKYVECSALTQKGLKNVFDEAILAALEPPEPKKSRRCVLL
# [2] = target: Cell division control protein 42 homolog (Homo sapiens) (UniProt P60953); test: wildtype Cdc42 GTP-binding inhibitors, dose response, biochemical, multiplex bead flow cytometry, Bodipy-FL-GTP (AID 1334;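 active = fitted half-maximal concentration within the tested range, moderate curve steepness, significant signal drop, and little compound fluorescence or bead-linkage interference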); details: bead-based flow cytometry, Bodipy-FL-GTP binding to GST-Cdc42; at 100 µM (top of the series) unless noted
# [3] = target: GTPase HRas (Homo sapiens) (UniProt P01112); test: inhibitors of GTP binding to wildtype Ras, dose response, biochemical, multiplex bead flow cytometry (AID 1335;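 active = fitted half-maximal concentration within 10 nM to 100 µM, steepness 0.5 to 2, significant signal drop, low assay interference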); details: bead-based flow cytometry, Bodipy-GTP binding to GST-Ras; at 100 µM (top of the series) unless noted
# GTPase HRas (Homo sapiens), sequence (P01112 whole entry, looked up): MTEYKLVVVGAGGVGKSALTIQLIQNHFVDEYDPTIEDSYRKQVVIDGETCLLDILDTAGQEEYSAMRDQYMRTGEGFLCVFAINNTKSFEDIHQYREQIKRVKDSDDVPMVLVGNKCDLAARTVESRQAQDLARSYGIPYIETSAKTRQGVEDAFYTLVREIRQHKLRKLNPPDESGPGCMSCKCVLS
# [4] = tested on: Ras-related protein Rab-7a (dog), GTP binding; test: Rab7 GTP binding inhibitors, potency, dose response, biochemical, wildtype, multiplex bead flow cytometry (AID 1336; call rule not given here)
# [5] = target: Ras-related C3 botulinum toxin substrate 1 (Homo sapiens) (UniProt P63000); test: wildtype Rac1 GTP binding inhibitors, dose response, biochemical, multiplex bead flow cytometry (AID 1340); details: GST-Rac1 beads, Bodipy-FL-GTP binding; at 100 µM (top of the series) unless noted
# [6] = target: GTPase HRas (Homo sapiens) (UniProt P01112); test: activated Ras mutant GTP binding inhibitors, dose response, biochemical, multiplex bead flow cytometry (AID 1341;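 active = dose-response curve with midpoint inside the tested range, moderate steepness, significant amplitude and little compound fluorescence or bead-attachment interference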;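 also: GST-tagged constitutively activated Ras mutant immobilized on beads and multiplexed with other GTPases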)
Structure (SMILES),outcome [1],"fluorescence, percent of control (lower = inhibition) [2]","GTP binding, percent of control [3]",outcome [4],"GTP binding signal, raw median fluorescence (lower = inhibition) (MCF (arbitrary fluorescence units)) [5]",outcome [6]
O=c1c2ccccc2nc2c3ccccc3c(NCc3ccco3)nn12,inactive,80.4%,122%,inactive,144,inactive
COCCOC(=O)c1c(C)oc2ccc(OC(=O)c3ccc4c(c3)OCO4)cc12,inactive,31.7%,83.9%,inactive,262,inactive
CCN(c1ccc(N=Cc2c(O)n(Cc3ccc(OC)cc3)c(=O)c3ccccc23)cc1)C(C)C,inactive,154%,196%,inactive,452,inactive
O=C(COC(=O)C1(c2ccccc2F)CCCC1)Nc1ncc(C(F)(F)F)cc1Cl,inactive,47.6%,60.4%,inactive,194,inactive
O=C(Nc1nc(-c2cccs2)cs1)c1cc2ccccc2oc1=O,inactive,51.8%,130%,inactive,141,inactive
Cc1cc(C)n2nc(SCCOc3ccccc3)nc2n1,inactive,31.1%,71.1%,inactive,183,inactive
COc1cccc(CNCc2sc(C(=O)O)cc2C)c1,inactive,62.1%,87.2%,inactive,33.8,inactive
CCCC(=O)c1ccc(N2CCOCC2)c(F)c1,inactive,48.4%,65.7%,inactive,212,inactive
COC(=O)CSc1nc2cc(Cl)ccc2c(=O)n1C1CCCC1,inactive,98%,180%,inactive,186,inactive
O=[N+]([O-])c1cccc(S(=O)(=O)N2CCCC2)c1,inactive,52.4%,63.8%,inactive,205,inactive
CCOc1ccc(-n2nc3c(=O)[nH]nc(C)c3c2C)cc1,inactive,46.5%,60.9%,inactive,189,inactive
OC(c1ccc(OCc2ccccc2)cc1)c1nnc(-c2ccccc2)o1 (stereo not given),inactive,92.3%,177%,inactive,173,inactive
Cc1ccc(-c2noc(CN3C(C)CCCC3C)n2)cc1 (stereo not given),inactive,51.1%,62.9%,inactive,216,inactive
CN(C)c1ccc(/C=C2\SC(=S)N(Nc3ncc(C(F)(F)F)cc3Cl)C2=O)cc1,inactive,139%,236%,inactive,230,inactive
COc1ccc(/C=N/n2c(N)c(S(=O)(=O)c3cccs3)c3nc4ccccc4nc32)cc1OC,inactive,37.1%,49.3%,inactive,118,inactive
C(=N\Nc1nn2cnnc2c2ccccc12)/c1ccco1,inactive,31.6%,64.2%,inactive,142,inactive
O=C(O)CC/C(=C\c1ccc(N2CCOCC2)c([N+](=O)[O-])c1)c1nc2ccccc2s1,inactive,28.1%,71.9%,inactive,212,inactive
COc1cc(/C=N\NC(=O)CNC(=O)C2COc3ccccc3O2)ccc1O (stereo not given),inactive,51.5%,62.3%,inactive,191,inactive
COc1cc2[nH]c(=S)nc(NC3CCCC3)c2cc1OC,inactive,25.9%,56.7%,inactive,124,inactive
COc1ccc(CNc2ccccc2C(=O)O)cc1,inactive,75.9%,93.4%,inactive,44.1,inactive

Structure (SMILES),outcome [1],"fluorescence, percent of control (lower = inhibition) [2]","GTP binding, percent of control [3]",outcome [4],"GTP binding signal, raw median fluorescence (lower = inhibition) (MCF (arbitrary fluorescence units)) [5]",outcome [6]
Cc1ccc(C(=O)c2ccccc2C(=O)O)cc1C,inactive,113%,141%,inactive,93.5,inactive
O=C(O)c1ccc(COc2cccc3ccccc23)o1,inactive,58.3%,89.1%,inactive,31.9,inactive
O=C(Cc1ccc(Nc2nc(=S)[nH]c3ccccc23)cc1)NC1CCCCC1,inactive,25.9%,61.6%,inactive,153,inactive
Cc1noc(/C=C/c2ccc(-c3ccccc3Cl)o2)c1[N+](=O)[O-],inactive,125%,171%,inactive,199,inactive
O=C(O)c1cccc(NCc2ccc3c(c2)OCO3)c1,inactive,64.9%,88.8%,inactive,41.9,inactive
COc1cc(/C=N/NC(=O)CN(Cc2ccccc2)S(=O)(=O)c2ccc3c(c2)OCCO3)ccc1O,inactive,40.1%,52.5%,inactive,126,inactive
O=C(O)c1ccc(Nc2nc(-c3cccnc3)nc3ccccc23)cc1,inactive,27.9%,66.3%,inactive,142,inactive
O=C(O)c1cc(-c2ccc(/C=C3/SC(=S)N(Cc4ccccc4)C3=O)o2)ccc1Cl,inactive,31.5%,61.5%,inactive,154,inactive
COc1ccc(CN2CCN(CCc3ccccc3)C(CCO)C2)c(O)c1 (stereo not given),inactive,40.6%,82.3%,inactive,265,inactive
Nc1nn2c(-c3ccccc3)cc(=O)[nH]c2c1N=Nc1ccc(Br)cc1,inactive,27.4%,78.1%,inactive,197,inactive
COc1ccc(CN2C(=O)/C(=C/c3ccc(-c4ccc(Cl)c(C(=O)O)c4)o3)SC2=S)cc1,inactive,32.2%,56%,inactive,142,inactive
O=c1c2ccccc2nc2c3ccccc3c(NCc3ccccn3)nn12,inactive,33.4%,68.8%,inactive,167,inactive
Cc1nc2cccc(C)n2c(=O)c1Cl,inactive,38.6%,83.8%,inactive,255,inactive
Cc1cccc(CCSc2ncccc2C(=O)O)c1,inactive,119%,320%,inactive,97,inactive
Cc1c2cc(O)c(=O)cc-2oc2cc(O)c(O)cc12,inactive,5290%,5530%,inactive,5510,inactive
Cc1cc(-c2nnc3n2N=C(c2ccc(-c4ccccc4)cc2)CS3)n[nH]1,inactive,31.3%,72.4%,inactive,172,inactive
COc1ccc(S(=O)(=O)N2CCOCC2)cc1C(=O)Nc1nc2ccccc2s1,inactive,46.1%,55.9%,inactive,153,inactive
COc1ccc(OC)c(CCNCc2ccc(C(=O)O)s2)c1,inactive,58.4%,82.2%,inactive,35.9,inactive
Cc1cc(C(=O)CN2C(=O)C(=O)N(Cc3ccccc3)C2=O)c(C)n1-c1ccccc1F,inactive,34.9%,81.4%,inactive,260,inactive
O=C1Nc2ccc(Br)cc2C12NNc1ccccc1O2 (stereo not given),inactive,33%,77.8%,inactive,182,inactive

Structure (SMILES),outcome [1],"fluorescence, percent of control (lower = inhibition) [2]","GTP binding, percent of control [3]",outcome [4],"GTP binding signal, raw median fluorescence (lower = inhibition) (MCF (arbitrary fluorescence units)) [5]",outcome [6]
COc1ccc(-c2c3c(nc4sc5c(=O)[nH]c(C)nc5c24)CCC3)cc1,inactive,38.2%,49.1%,inactive,153,inactive
Cn1nnc(NC(=S)NC(=O)c2ccc(-c3ccc(Br)cc3)o2)n1,inactive,30.7%,75.4%,inactive,132,inactive
CN(/N=C/c1ccc(Br)o1)C1=NS(=O)(=O)c2ccccc21,inactive,32.2%,69.7%,inactive,185,inactive
COc1ccc(NC(=O)c2cc3nc(-c4ccccc4)cc(C)n3n2)cc1OC,inactive,33.2%,76.8%,inactive,218,inactive
Cc1ccc(Nc2c(F)c(F)c(F)c(F)c2C(=O)O)cc1,inactive,84.8%,106%,inactive,74,inactive
O=C(O)c1ccc(CNCc2cccc(Cl)c2)s1,inactive,61.3%,85.1%,inactive,32.6,inactive
Cc1ccc(S(=O)(=O)Cc2ccc(C(=O)N3CCN(c4cc(C)ccc4C)CC3)o2)cc1,inactive,35%,59.9%,inactive,0,inactive
COc1ccc(S(=O)(=O)n2oc(=O)cc2-c2ccccc2)cc1,inactive,42.2%,90.8%,inactive,248,inactive
COc1ccc(N=C2S/C(=C\c3ccc(N4CCOCC4)o3)C(=O)N2CCc2c[nH]c3ccccc23)cc1,inactive,133%,212%,inactive,210,inactive
CN(C)S(=O)(=O)c1ccc(C(=O)NNc2nc(-c3ccccc3)c3cc(Br)ccc3n2)cc1,inactive,31.2%,71.7%,inactive,166,inactive
Cc1ccccc1NC(=O)c1ccc(NC(=O)C2CC(=O)OC23CCCCC3)cc1 (stereo not given),inactive,32.9%,76.1%,inactive,195,inactive
Cn1c(/C(C#N)=C/c2ccncc2)nc2ccccc21,inactive,36.7%,87.2%,inactive,266,inactive
COc1cc2c(cc1OC)-c1cc(NCc3ccccn3)nc(=O)n1CC2,inactive,30.7%,68.3%,inactive,182,inactive
Clc1ccccc1-c1ccc(/C=N/Nc2nncc(-c3ccccc3)n2)o1,inactive,39%,89.5%,inactive,220,inactive
COc1ccc2c(C(=O)O)cn(CCOc3ccccc3C)c2c1,inactive,64.6%,214%,inactive,59.2,inactive
COc1cc2[nH]c(=S)nc(NCC3CCCO3)c2cc1OC (stereo not given),inactive,59.4%,152%,inactive,177,inactive
COc1cc2[nH]c(=S)nc(NCCc3ccc(S(N)(=O)=O)cc3)c2cc1OC,inactive,36.7%,81.9%,inactive,268,inactive
CCN(CC)S(=O)(=O)c1cc([N+](=O)[O-])ccc1N=Nc1c(O)[nH]c2ccccc12,inactive,82.9%,87.4%,inactive,351,inactive
CCOc1c2ccc(C(=O)N[C@H](C)C3CCCCC3)cc2nn1CCOC,inactive,94.9%,152%,inactive,197,inactive
Cc1ccc(-n2c(=O)[nH]c3c(oc4ccccc43)c2=O)cc1,inactive,34.8%,78.7%,inactive,332,inactive

# Reference: PubChem BioAssay
